A short description of assay [1]: cytotoxicity in PPC-1 cells, confirmation, cytotoxicity control for TRAIL apoptosis potentiator project, cell-based, ATP content luminescence (AID 1447;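 active means reconfirmed compounds whose average cytotoxicity reaches 50% or more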;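 further: 0% = DMSO-treated cells and 100% = wells holding medium but no cells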). The conditions noted are these: PPC-1 viability, ATPlite luminescence, overnight; at 5 µM; stronger effect = higher value. For orientation: In ATP-based viability assays light output follows the ATP content of the culture.
Assay [2] concerns the target Protein Mdm4 (Homo sapiens) + E3 ubiquitin-protein ligase Mdm2 (Homo sapiens) (UniProt O15151+Q00987). Put plainly: retested Mdm2-MdmX interaction blockers, confirmation, cell-based, luminescence, single concentration, set 2 (AID 504601;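 active means mean inhibition of the luminescence signal across two replicates at or above 26 percent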). Conditions: SaOS-2 split-luciferase Mdm2/MdmX complementation, at 8 µM, stronger effect = higher value.
A short description of assay [3]: inhibitors of PAF-induced NF-kB signaling, retest, confirmation, cell-based, GFP fluorescence, single concentration (AID 602472; in the data active means inhibition above about 40%;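 further: stimulus PAF is a Pseudomonas aeruginosa filtrate and not platelet activating factor; plate controls were DMSO wells with stimulus for no effect and unstimulated DMSO wells for full effect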). The conditions noted are these: KKLEB CF airway cells, overnight, at 5 µM, stronger effect = higher value.
A short description of assay [4]: inhibition of Brca1/Bard1 split-luciferase complementation, confirmation, counter-screen for Mdm2/MdmX interaction inhibitor project, luminescence, single concentration (AID 504668; call rule not given here). Conditions: Brca1/Bard1 bimolecular luciferase complementation counterscreen, at 8 µM, stronger effect = higher value.
In assay [5] the target is COP9 signalosome complex subunit 5 (Homo sapiens) (UniProt Q92905). Put plainly: Csn5 deneddylation inhibitors, confirmation, biochemical, fluorescence polarization, single concentration, SCF-Nedd8OG substrate (AID 720654; in the data active means inhibition above about 50%;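 further: 0% = DMSO with enzyme and 100% = no enzyme wells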). Conditions: Csn5 deneddylation of SCF-Nedd8OG, 90 min, at 16.6 µM, stronger effect = higher value. (Polarisation of emitted light reports the rotation of a fluorescent probe.)

The target in assay [6] is 72 kDa type IV collagenase (Homo sapiens) (UniProt P08253). In words: MMP-2 protease inhibition counter-screen, confirmation, counter-screen for CSN deneddylation inhibitor project, biochemical, fluorescence, single concentration (AID 720655;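 active means corrected plate-normalized z-score of 5 or more, or -5 or less, or inhibition of 15% or more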;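 further: plate controls were DMSO wells with enzyme for no effect and buffer wells lacking MMP-2 for full effect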). Conditions: recombinant MMP-2, FRET substrate fluorescence, 60 min; at 16.6 µM. On the technique in general: A counterscreen serves to expose hits that act by an unwanted route or on another target.

A further assay addresses Prothrombin (Bos taurus) (UniProt P00735). In words: bovine thrombin inhibition counter-screen, confirmation, counter-screen for CSN deneddylation inhibitor project, biochemical, fluorescence polarization, single concentration (AID 720656;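 active means inhibition at or above a set limit, with a fluorescence interference ratio between 0.5 and a set maximum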). The conditions noted are these: bovine thrombin cleavage of Ub4-pepOG, at 16.6 µM, stronger effect = higher value.
Assay [7] can be described thus: PMA/ionomycin-induced NF-kB reporter inhibitors, Jurkat retest, confirmation, T-cell NF-kB inhibitor project, cell-based, luminescence, single concentration (AID 435020).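 Further: plate controls were PMA/ionomycin stimulated DMSO wells for no effect and unstimulated DMSO wells for full effect.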 Conditions: Jurkat NF-kB luciferase, 16 h, at 4 µM, stronger effect = higher value.
The nature of assay [8]: activators of apoptotic CHOP UPR arm, confirmation, cell-based, CHO-CHOP luciferase reporter, single concentration (AID 463112; in the data active means activation above about 33%;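 further: 0% = DMSO wells and 100% = tunicamycin 10 µg/mL wells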). Conditions: CHO-CHOP cells, CHOP-luciferase reporter luminescence; at 10 µM; stronger effect = higher value; percent of tunicamycin response, DMSO as zero.
The target in assay [9] is Sentrin-specific protease 8 (Homo sapiens) (UniProt Q96LD8). In words: SENP8 protease inhibitors, retest, confirmation, biochemical, luminescence, single concentration (AID 488912;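 active means mean inhibition across replicates above about 50%, limit read from the data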). The conditions noted are these: Recombinant SENP8, Z-RLRGG-aminoluciferin luminescence, 60 min; at 12.5 µM; stronger effect = higher value.
The target of assay [10] is Sentrin-specific protease 6 (Homo sapiens) (UniProt Q9GZR1). In words: SENP6 protease inhibitors, confirmation, biochemical, luminescence, single concentration (AID 488915;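 active means mean inhibition above about 50% in the one-dose retest, limit read from the data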). The conditions noted are these: recombinant SENP6, Z-RLRGG-aminoluciferin luminescence; at 12.5 µM; stronger effect = higher value.
Assay [11] deals with Sentrin-specific protease 7 (Homo sapiens) (UniProt Q9BQF6). In words: SENP7 protease inhibitors, retest, confirmation, biochemical, luminescence, single concentration (AID 488917;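 active means mean inhibition above about 50% in the one-dose retest, limit read from the data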). The conditions noted are these: recombinant SENP7, Z-RLRGG-aminoluciferin luminescence, 40 min; at 12.5 µM; stronger effect = higher value.
The target in another assay is Caspase-3 (Homo sapiens) (UniProt P42574). Put plainly: caspase-3 protease inhibitors, confirmation, selectivity assay for SENP inhibitor project, biochemical, single concentration (AID 488918;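 active means mean inhibition above about 50%, limit read from the data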;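 further: plate controls were enzyme with DMSO for no effect and wells without caspase-3 for full effect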). Conditions: purified caspase-3, Z-DEVD-aminoluciferin luminescence, 60 min; at 12.5 µM; stronger effect = higher value.
Assay [12] is described as follows: luciferase luminescence interference by compounds, confirmation, artefact control for SENP inhibitor project, biochemical, single concentration, SENP8 reaction pre-completed (AID 488919;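 active means mean inhibition above about 50% when retested at one dose, limit read from the data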;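 further: plate controls were DMSO wells with completed reaction for no effect and substrate without enzyme for full effect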). Conditions: Pre-incubated SENP8/Z-RLRGG-aminoluciferin, at 12.5 µM, stronger effect = higher value.

The source of these data is PubChem BioAssay.

Values without a mark were called inactive. This is one part of the list. Activity calls are given as the source filed them.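 How the source made its calls, unless noted: active means inhibition reaching about 45% at 4 µM in either replicate (limit read from the data); inactive means the rest.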

What is called inhibition is the drop in the measured response relative to a control, in per cent.

Sentrin-specific protease 7 (Homo sapiens), sequence (Q9BQF6 706-1050 limits assumed): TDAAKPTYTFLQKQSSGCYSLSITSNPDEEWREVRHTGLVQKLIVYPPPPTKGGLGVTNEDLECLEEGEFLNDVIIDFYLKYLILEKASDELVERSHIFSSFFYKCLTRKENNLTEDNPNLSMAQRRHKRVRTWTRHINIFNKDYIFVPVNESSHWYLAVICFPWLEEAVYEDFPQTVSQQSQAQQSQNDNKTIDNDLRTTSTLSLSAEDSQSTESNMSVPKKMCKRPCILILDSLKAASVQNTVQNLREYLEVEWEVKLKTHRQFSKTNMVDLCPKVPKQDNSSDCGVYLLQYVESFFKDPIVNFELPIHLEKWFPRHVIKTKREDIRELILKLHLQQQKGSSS
Caspase-3 (Homo sapiens), sequence (P42574 28-227 limits assumed): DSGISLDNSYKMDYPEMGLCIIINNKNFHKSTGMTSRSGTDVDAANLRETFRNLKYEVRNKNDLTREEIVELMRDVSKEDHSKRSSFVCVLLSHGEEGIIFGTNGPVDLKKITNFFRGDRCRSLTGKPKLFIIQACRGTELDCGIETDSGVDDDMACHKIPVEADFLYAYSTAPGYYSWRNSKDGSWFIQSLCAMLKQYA
Sentrin-specific protease 8 (Homo sapiens), sequence (Q96LD8 whole entry, looked up): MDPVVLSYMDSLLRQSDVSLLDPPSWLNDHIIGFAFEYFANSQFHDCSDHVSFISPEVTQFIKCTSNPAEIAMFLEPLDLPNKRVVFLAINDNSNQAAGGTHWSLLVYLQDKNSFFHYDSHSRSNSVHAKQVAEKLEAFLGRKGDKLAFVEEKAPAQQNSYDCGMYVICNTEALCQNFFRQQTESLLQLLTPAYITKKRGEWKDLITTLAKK
Sentrin-specific protease 6 (Homo sapiens), sequence (Q9GZR1 628-1112 limits assumed): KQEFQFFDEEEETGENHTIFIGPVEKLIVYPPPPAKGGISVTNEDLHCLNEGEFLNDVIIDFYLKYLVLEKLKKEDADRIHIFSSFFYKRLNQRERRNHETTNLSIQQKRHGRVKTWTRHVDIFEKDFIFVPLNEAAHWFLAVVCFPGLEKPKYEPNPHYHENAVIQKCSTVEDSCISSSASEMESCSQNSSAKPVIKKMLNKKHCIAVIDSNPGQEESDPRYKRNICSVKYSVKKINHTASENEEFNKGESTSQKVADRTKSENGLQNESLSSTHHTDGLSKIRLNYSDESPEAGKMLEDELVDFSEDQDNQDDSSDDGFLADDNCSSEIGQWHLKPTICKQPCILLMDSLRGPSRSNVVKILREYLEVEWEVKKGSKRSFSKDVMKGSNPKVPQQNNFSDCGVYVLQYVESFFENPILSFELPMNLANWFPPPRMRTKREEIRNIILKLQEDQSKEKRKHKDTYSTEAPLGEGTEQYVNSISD
Protein Mdm4 (Homo sapiens) + E3 ubiquitin-protein ligase Mdm2 (Homo sapiens), sequence (O15151 whole entry, looked up): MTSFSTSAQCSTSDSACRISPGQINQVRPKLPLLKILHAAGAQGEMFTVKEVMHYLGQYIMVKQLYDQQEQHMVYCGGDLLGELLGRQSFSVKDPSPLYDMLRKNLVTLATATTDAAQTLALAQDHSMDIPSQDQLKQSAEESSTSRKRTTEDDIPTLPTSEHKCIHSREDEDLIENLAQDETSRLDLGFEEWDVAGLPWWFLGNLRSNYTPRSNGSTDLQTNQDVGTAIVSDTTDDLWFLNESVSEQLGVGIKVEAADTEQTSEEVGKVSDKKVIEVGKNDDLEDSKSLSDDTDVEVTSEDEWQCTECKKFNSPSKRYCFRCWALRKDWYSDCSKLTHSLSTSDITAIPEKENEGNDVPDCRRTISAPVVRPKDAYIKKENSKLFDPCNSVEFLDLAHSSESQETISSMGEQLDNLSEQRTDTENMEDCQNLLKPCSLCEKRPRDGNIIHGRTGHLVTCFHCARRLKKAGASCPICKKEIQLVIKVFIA
Protein Mdm4 (Homo sapiens) + E3 ubiquitin-protein ligase Mdm2 (Homo sapiens), sequence (Q00987 whole entry, looked up): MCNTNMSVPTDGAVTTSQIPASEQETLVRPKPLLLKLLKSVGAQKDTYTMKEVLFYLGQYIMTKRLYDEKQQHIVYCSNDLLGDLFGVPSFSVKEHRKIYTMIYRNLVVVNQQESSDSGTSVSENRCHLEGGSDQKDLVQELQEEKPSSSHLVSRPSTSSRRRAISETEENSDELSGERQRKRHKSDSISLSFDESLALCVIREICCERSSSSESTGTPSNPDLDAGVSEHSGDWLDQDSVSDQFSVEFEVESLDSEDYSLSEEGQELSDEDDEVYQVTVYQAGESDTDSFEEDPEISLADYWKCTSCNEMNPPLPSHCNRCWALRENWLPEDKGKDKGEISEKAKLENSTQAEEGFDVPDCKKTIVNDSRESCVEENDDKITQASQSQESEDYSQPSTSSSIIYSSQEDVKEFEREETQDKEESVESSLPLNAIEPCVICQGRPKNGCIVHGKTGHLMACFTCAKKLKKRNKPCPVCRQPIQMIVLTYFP
COP9 signalosome complex subunit 5 (Homo sapiens), sequence (Q92905 whole entry, looked up, one chain of several): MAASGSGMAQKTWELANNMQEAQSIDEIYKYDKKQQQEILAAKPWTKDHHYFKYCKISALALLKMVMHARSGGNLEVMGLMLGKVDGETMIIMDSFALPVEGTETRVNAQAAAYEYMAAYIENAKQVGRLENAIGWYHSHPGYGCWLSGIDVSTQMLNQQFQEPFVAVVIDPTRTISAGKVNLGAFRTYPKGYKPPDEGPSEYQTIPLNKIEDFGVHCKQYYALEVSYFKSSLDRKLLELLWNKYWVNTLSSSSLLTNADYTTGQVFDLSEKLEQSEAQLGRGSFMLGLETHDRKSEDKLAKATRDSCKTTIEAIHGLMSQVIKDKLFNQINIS
Prothrombin (Bos taurus), sequence (P00735 whole entry, looked up): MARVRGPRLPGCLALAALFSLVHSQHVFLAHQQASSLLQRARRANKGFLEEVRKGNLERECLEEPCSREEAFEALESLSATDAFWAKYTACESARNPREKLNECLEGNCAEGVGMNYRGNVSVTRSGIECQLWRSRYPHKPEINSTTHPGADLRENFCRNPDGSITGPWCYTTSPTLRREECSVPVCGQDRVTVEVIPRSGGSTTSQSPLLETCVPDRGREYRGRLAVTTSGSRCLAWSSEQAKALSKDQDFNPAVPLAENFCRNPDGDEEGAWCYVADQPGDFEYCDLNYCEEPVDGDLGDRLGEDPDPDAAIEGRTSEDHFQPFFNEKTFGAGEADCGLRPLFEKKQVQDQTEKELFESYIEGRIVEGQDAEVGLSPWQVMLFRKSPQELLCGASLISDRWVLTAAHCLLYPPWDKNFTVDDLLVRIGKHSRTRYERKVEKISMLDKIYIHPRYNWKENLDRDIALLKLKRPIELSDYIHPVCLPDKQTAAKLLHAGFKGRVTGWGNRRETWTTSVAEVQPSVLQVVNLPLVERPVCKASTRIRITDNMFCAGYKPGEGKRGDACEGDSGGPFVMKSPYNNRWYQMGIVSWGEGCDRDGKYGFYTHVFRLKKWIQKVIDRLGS
72 kDa type IV collagenase (Homo sapiens), sequence (P08253 whole entry, looked up): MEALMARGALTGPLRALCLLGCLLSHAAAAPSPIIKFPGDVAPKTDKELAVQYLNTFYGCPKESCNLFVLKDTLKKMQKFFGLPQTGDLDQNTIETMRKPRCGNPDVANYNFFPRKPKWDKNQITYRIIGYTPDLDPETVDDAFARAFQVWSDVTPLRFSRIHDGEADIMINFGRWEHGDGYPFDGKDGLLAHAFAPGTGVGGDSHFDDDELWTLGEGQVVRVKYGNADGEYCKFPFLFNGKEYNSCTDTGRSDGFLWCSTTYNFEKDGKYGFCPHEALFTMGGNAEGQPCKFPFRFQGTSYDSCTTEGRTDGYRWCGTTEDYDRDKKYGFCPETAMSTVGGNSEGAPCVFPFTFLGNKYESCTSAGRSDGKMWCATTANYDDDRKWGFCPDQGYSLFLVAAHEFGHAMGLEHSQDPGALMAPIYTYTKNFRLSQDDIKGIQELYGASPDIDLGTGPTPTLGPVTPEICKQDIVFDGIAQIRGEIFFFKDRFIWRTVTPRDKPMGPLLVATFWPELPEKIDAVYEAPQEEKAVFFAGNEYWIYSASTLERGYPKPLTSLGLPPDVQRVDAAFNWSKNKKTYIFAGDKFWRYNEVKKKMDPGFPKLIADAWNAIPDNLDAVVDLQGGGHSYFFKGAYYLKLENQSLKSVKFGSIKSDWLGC

In the case of `c1ccc2cc3c(NCCN4CCOCC4)ccnc3cc2c1`, the cytotoxicity in assay [1] is 18%.
In the case of `Cc1cc(C)nc(Nc2n[nH]c(-c3ccccc3N)n2)n1`, the cytotoxicity in assay [1] is 37.6%.
On to `CCOc1ccc(NC(=O)NNC(=O)c2ccc(Cl)cc2Cl)cc1`, for which the cytotoxicity in assay [1] is -11.6%.
Take `O=C(NCC12CC3CC(C1)CC(CNC(=O)N1CCCC1)(C3)C2)N1CCCC1`: in [1], the cytotoxicity is -1.2%.
With `O=C(/C=C/c1ccc(Cl)c([N+](=O)[O-])c1)c1ccc(O)cc1`, the inhibition in assay [2] was 103% (active); in assay [3] it was -37.9%.
For `Cc1ccc(-c2cn3cc(C)ccc3n2)cc1`, in assay [4], the inhibition was 29% (active).
In the case of `CCC(C)Cn1c(O)cc2nn(-c3nc4ccccc4s3)c(=O)c-2c1C` (configuration not stated), the results for the inhibition (in [5]; in assay [6]; in the assay with Prothrombin (Bos taurus)) were 102% (active), 16% (active) and -1.66%, respectively.
Regarding `CCCOc1ccccc1C1CC(=O)Nc2cc3c(cc21)OCO3` (configuration not stated), the inhibition in [7] is 62% (active).
On to `Cc1ccccc1Nc1nc(N)nc(CSc2ccccc2)n1`, for which the inhibition in assay [7] is -82.8%.
For the compound `O=C(NC(Nc1nc2ccc([N+](=O)[O-])cc2s1)(C(F)(F)F)C(F)(F)F)c1ccccc1`, the inhibition in assay [7] is 80.7% (active).
The same measure, in the same setting: next, `CCOc1ccc2[nH]c3nc(SCC(=O)NC4CCCC4)nnc3c2c1`: 14.2%; `CCCOC(=O)c1[nH]c2c(c1C)C(=O)CC(c1cccs1)C2` (configuration not stated): 52.4% (active).
Regarding `CC(=O)c1ccc(Oc2cc(C)nc(-n3nc(C)cc3C)n2)cc1`, in [7], the inhibition was 58.9% (active).
Still for that read-out and setting: next, `O=C(NCc1ccc2c(c1)OCO2)c1cc([N+](=O)[O-])ccc1N1CCOCC1`: 38.1%.
For `CCOc1ccccc1NC(=O)Cn1nnc(C(=O)NCc2cccs2)c1N`, in assay [7], the inhibition was 51.6% (active).
In the case of `C=CCn1c(SCc2c(C)noc2C)nc2sc3c(c2c1=O)CCC(C)C3` (configuration not stated), the inhibition in [7] is 27.9%.
On to `COc1cc(N=Cc2c(O)[nH]c3ccccc23)cc(OC)c1OC`, for which the inhibition in assay [7] was -14%.
As for `CSc1nc(N(C)NC(=O)c2cccc(C)c2)c2ccccc2n1`, the inhibition in assay [7] was 57.2% (active).
As to `COc1ccc(CNS(=O)(=O)c2cc(-c3cc(C)no3)ccc2C(C)C)cc1`, the inhibition in [7] is 41.9%.
In the case of `O=C(COC(=O)c1ccc(F)cc1)NCC1COc2ccccc2O1` (configuration not stated), the inhibition in assay [7] was 12.1%.
With `Oc1cccc(/C=N/Nc2ccc(Cl)nn2)c1O`, the inhibition in assay [7] is 0.85%.
For the compound `CCOC(=O)c1ccc(NC(=O)Cn2cnc3cc(C)c(C)cc32)cc1`, the inhibition in assay [7] was 66.2% (active).
For `c1cnc(N2CCN(c3ccc4ccccc4n3)CC2)nc1`, the inhibition in [7] was -107%.
`COc1ccccc1N1CCN(C(=O)c2cc(=O)c3cc(C)cc(C)c3o2)CC1`: the inhibition in assay [7] was 54% (active).
As for `Cn1c(-c2ccc(F)cc2)cc2onc(-c3ccccc3Cl)c2c1=O`, the inhibition in [7] is -96.3%.
Same read-out and setting: then `O=C(Nc1ccc(CSc2ccccc2)cc1)c1ccc(CN2CCOCC2)cc1`, with 62.3% (active); and `CC[C@]1(O)CC2CN(CCc3c([nH]c4ccccc34)[C@@](C(=O)OC)(c3cc4c(cc3OC)N(C=O)[C@H]3[C@@](O)(C(=O)OC)[C@H](OC(C)=O)[C@]5(CC)C=CCN6CC[C@]43[C@@H]65)C2)C1` (some centres not stated), with 62.8% (active); and `CC(C)CC(=O)N/C(N)=N/c1nc2ccccc2s1`, with -131%.
Same read-out and setting: then `O=C(Nc1ccc2c(c1)OCCO2)C1CCCN(c2ncccn2)C1` (configuration not stated), with -110%; and `COc1ccc(CC(=O)Nc2nc(-c3ccc(F)c(F)c3)cs2)cc1OC`, with 58.5% (active); and `Cc1ccc(NC(=O)c2csc3c2CCCC3)cc1`, with -157%.
Turning to `O=C(/C=C/c1ccc([N+](=O)[O-])o1)NNC(=O)c1ccc(F)cc1`, in assay [7], the inhibition is 45.4%.
On to `COc1ccc(C)c(Cn2c(-c3nonc3N)nc3ccccc32)c1`, for which the inhibition in [7] is 44.8%.
The same measure, in the same setting: then `Cc1ccc(-n2ncc3c2CC(C)(C)CC3NC(=O)Cc2c(C)noc2C)cc1` (configuration not stated), with -15.6%.
On the same count and under the same terms, then `C/C(=N\NC(=O)c1ccccc1F)c1ccccn1`, with 4.3%; and `COc1ccc(CS(=O)/C(Cl)=C(/Cl)C(=O)Nc2ccc(OC)nc2)cc1` (configuration not stated), with 95.7% (active).
For `CCOc1ccc(NC(=O)c2ccc(NC(=O)COC(=O)c3ccc(NC(=O)CC#N)cc3)cc2)cc1`, the inhibition in assay [7] is -36.5%.
Consider `COc1ccccc1NC(=O)C1=C(C)Nc2nc3ccccc3n2C1c1cccs1` (configuration not stated), for which the inhibition in [7] is 42.7%.
With `O=C(NCCC1CCCCN1S(=O)(=O)c1cccs1)C(=O)Nc1ccc(F)cc1F` (configuration not stated), in [7], the inhibition is -3.5%.
Turning to `COc1ccc(-c2csc(-c3cccs3)n2)cc1OC`, the inhibition in assay [7] was -54.3%.
`COc1cc(/C=N/O)ccc1OCc1ccc([N+](=O)[O-])cc1`: the inhibition in assay [7] is -119%.
With `COc1ccccc1NC1=NC(c2ccc(Cl)cc2)N=C(N)N1` (configuration not stated), the inhibition in [7] was 18.7%.
For `Cc1ccc(SCCSc2ncccn2)cc1`, the inhibition in assay [7] was -64.3%.
`Cc1cccc(-n2c(C)cc(/C=N\NC(=O)c3cccs3)c2C)c1`: the inhibition in assay [7] was 6.7%.
Still for that read-out and setting: then `CCN(CC)c1ccc(/C=N/NC(=O)c2cnccn2)c(O)c1`, with -7.5%; and `Cc1cc(N)n2nc(-c3ccc(C(C)(C)C)cc3)cc2n1`, with -164%.
With `O=C(Nc1ccccc1Cl)/C(Cl)=C(\Cl)S(=O)c1ccccc1` (configuration not stated), the inhibition in [7] was 59.8% (active).
Regarding `C[C@@H]1C[C@@H]2O[C@H]2/C=C\C=C\C(=O)Cc2c(Cl)c(O)cc(O)c2C(=O)O1`, the inhibition is 96.4% (active) in [7] and 33.8% (active) in assay [4]. In addition, the activation in assay [8] is 134% (active).
Take `CCCOc1ccc(C(=O)NCCc2ccccc2)cc1`: the inhibition was -82% in assay [7]; 13.2% in [9]; 62% (active) in assay [10]; 88.3% (active) in assay [11]; 78% (active) with Caspase-3 (Homo sapiens); -5.4% in assay [12].
With `Cc1nc(NC(=O)c2ccc3c(c2)OCCO3)ccc1Br`, the inhibition in assay [7] is -134%; in assay [9], 82.6% (active); in [10], 80.5% (active); in assay [11], 96.2% (active); with Caspase-3 (Homo sapiens) it was 74% (active); in assay [12], 64.5% (active).
Consider `COc1ccc(-c2csc(Nc3ccccn3)n2)cc1`, for which the inhibition in assay [7] is 16.1%.
For the compound `CC(=O)Nc1ccc(Nc2c3ccccc3nc3ccccc23)cc1`, the inhibition in [7] is 26.9%.
Turning to `O=C(c1cnn(-c2ccc(Cl)cc2)c1)c1ccccc1O`, the inhibition in [7] was -109%; in assay [9], 11.7%; in assay [10], 95.3% (active); in assay [11], 78.6% (active); with Caspase-3 (Homo sapiens) it was 73.5% (active); in [12] it was 56.5% (active).
As to `O=[N+]([O-])c1ccccc1S(=O)(=O)Nc1cccc2cccnc12`, the inhibition is 33.1% in assay [7] and 102% (active) in assay [2]. The activation in [8] is 656% (active).
`COc1ccc(-n2nnnc2-c2nc3ccccc3s2)cc1`: the inhibition in assay [7] is -67.2%; in assay [9], 17.5%; in [10], 26.7%; in [11] it was 4.7%; in the assay with Caspase-3 (Homo sapiens) it was 35.5%; in [12] it was 1.6%.
